Measured values reported in PubChem BioAssay AID651789 (National Center for Advancing Translational Sciences (NCATS), 2012).
Records with an inconclusive call do not appear. Active and inactive are the calls of the source. The call rests on the fitted dose curve; in most records, active means well fitted inhibition curve with a large enough effect; inconclusive means small, poorly fitted or top-dose-only effect; inactive means no such curve, though single readings can be large or run the other way.

Assay: Acumen qHTS Assay for Inhibitors of the mTORC1 Signaling Pathway in WT MEF Cells: Hit Validation; further: nearly all actives have a fitted effect of over 60% in size;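 on activity change, negative = inhibition: phospho-rpS6 Ser235/236 immunofluorescence normalised to propidium iodide cell stain; percent of cells above a cutoff set by 7.5 nM rapamycin treated wells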
Settings: Acumen imaging; series mostly up to 37.3 µM; activity change, negative = inhibition: at the top concentration
Procedure, shortened: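 Read-out is immunofluorescent phospho-rpS6 (Ser235/236) normalised to PI-stained cell number, reported as % active cells using a 7.5 nM rapamycin threshold. Cells: WT or Tsc2-/-, p53-/- MEFs, compound-exposed 24 h at 37C; PI count also tracks viability.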
Potency means the concentration at half of the fitted maximal effect.

Row | Structure (SMILES) | activity change, negative = inhibition | Potency
1 | CC(C)(C)c1ccc(S(=O)(=O)N2CCC(c3ccncc3)CC2)cc1 | -12.2% (inactive) | –
2 | Cc1ccc(NC(=O)c2ccc(CN3CCN(C)CC3)cc2)cc1Nc1nccc(-c2cccnc2)n1 | -8.06% (inactive) | –
3 | COc1cc(NC(=O)Cn2nc(C(F)(F)F)c3c2CCCC3)c(OC)cc1Cl | -8.03% (inactive) | –
4 | O=C(Nc1ccc2nc(SCC(=O)N3CCCc4ccccc43)sc2c1)c1ccccc1F | -24.5% (inactive) | –
5 | CCOC(=O)c1cnc2ccc(OCC)cc2c1NCCc1ccc(OC)c(OC)c1 | -5.38% (inactive) | –
6 | FC(F)(F)c1cccc(Nc2c3c(nc4ccc(Cl)cc24)CCC3)c1 | – | 16.5 µM (active)
7 | Cc1c(C(=O)Nc2ccc(F)cc2F)nnn1-c1ccccc1Br | 7.63% (inactive) | –
8 | Cc1ccc(-n2ncc(C(=O)NCCCN3CCc4ccccc4C3)c2C2CCN(C(=O)OC(C)(C)C)CC2)c(C)c1 | 44.2% (inactive) | –
9 | c1ccc(N2CCN(c3ncnc4[nH]ncc34)CC2)cc1 | -11.7% (inactive) | –
10 | COc1cc(OC)cc(C(=O)NCCc2csc(-c3cccc(C)c3)n2)c1 | -2.29% (inactive) | –
11 | CN(CCCNC(=O)c1cc2c(Cl)nc3ccccc3c2s1)Cc1ccccc1 | -20.5% (inactive) | –
12 | COc1ccc(Cl)cc1NC(=O)CCCS(=O)(=O)c1nc(-c2ccc(OC)c(OC)c2)cc(C(F)(F)F)n1 | – | 3.69 µM (active)
13 | COc1ccc(/C=C/C(=O)Nc2ccc3nc(N4CCC(C)CC4)cc(C)c3c2)cc1OC | -13.4% (inactive) | –
14 | CCN1CCN(C(=O)Cn2ncc3c4ccccc4n(Cc4c(C)cc(C)cc4C)c3c2=O)CC1 | – | 5.21 µM (active)
15 | NC(N)=NC(=O)c1nc(Cl)c(N)nc1N | -21.2% (inactive) | –
16 | CCOc1ccccc1NC(=O)CN1C(=O)C(=O)c2ccccc21 | 13.2% (inactive) | –
17 | CCC(C)Sc1oc(-c2ccco2)nc1S(=O)(=O)c1ccc(C)cc1 (stereo not given) | -0.763% (inactive) | –
18 | CCOC(=O)c1ccc(N2C(=O)c3n[nH]c(-c4cccs4)c3C2c2cccc(F)c2)cc1 (stereo not given) | -12.8% (inactive) | –
19 | CCNS(=O)(=O)c1cc(-c2nnc(Nc3cccc(C(F)(F)F)c3)c3ccccc23)ccc1C | 14% (inactive) | –
20 | O=C(C1CCN(c2nc3ccccc3[nH]2)CC1)N1CCN(c2cccc(Cl)c2)CC1 | 2.04% (inactive) | –

Row | Structure (SMILES) | activity change, negative = inhibition | Potency
21 | CCOc1cc(CNCCSc2nnnn2C)cc(Cl)c1OCc1ccc(Cl)cc1 | 6.82% (inactive) | –
22 | Cn1nc(-c2ccc(OCC(=O)Nc3ccccc3)cc2)c2ccccc2c1=O | -6.11% (inactive) | –
23 | CCOC(=O)Cn1c(=O)c2c(nc(N3CCOCC3)n2Cc2ccccc2)n(C)c1=O | – | 4.14 µM (active)
24 | Cc1ccc(CN(Cc2ccco2)C(=O)c2cccc(C)c2)cc1 | 8.98% (inactive) | –
25 | Cc1c(C(=O)OCCOc2ccccc2)[nH]c2c1C(=O)CC(c1ccccc1)C2 (stereo not given) | – | 0.0656 µM (active)
26 | NC(=O)c1ccccc1NC(=O)c1ccc(-c2ccc(Br)cc2)o1 | -20.5% (inactive) | –
27 | CCc1ccc(CNc2ncc(-c3cccc(OC)c3)n2C)cc1 | -20.4% (inactive) | –
28 | CCCSc1ncc(Cl)c(C(=O)Nc2ccc(S(=O)(=O)N3CCCCC3C)cc2)n1 (stereo not given) | -12% (inactive) | –
29 | COC(=O)c1c(C)oc2ccc(N(C(=O)c3ccncc3)S(=O)(=O)c3ccc(OC)cc3)cc12 | – | 4.14 µM (active)
30 | Fc1ccc(Nc2nc3nonc3nc2Nc2cccc(C(F)(F)F)c2)cc1 | – | 5.21 µM (active)
31 | COc1ccccc1N1CCN(Cc2cc(COC(C)C)c3cccnc3c2O)CC1 | – | 2.93 µM (active)
32 | CCn1c2ccccc2c2cc(CN3CCN(Cc4ccc(Cl)cc4)CC3)ccc21 | 18.5% (inactive) | –
33 | Cc1ccc(CS(=O)(=O)c2ncc(Cl)c(C(=O)Nc3nnc(C(C)C)s3)n2)cc1 | – | 11.7 µM (active)
34 | Cc1cccc(OCc2ccc(-c3nc(C#N)c(NCCN(C)C)o3)o2)c1 | -13.5% (inactive) | –
35 | COc1ccc(CCNC(=O)CCCn2nc(C)c3sc4ccccc4c3c2=O)cc1OC | -1.53% (inactive) | –
36 | CCC(Sc1nncn2c1cc1oc(C)cc12)C(=O)Nc1ccc(F)cc1 (stereo not given) | -29.6% (inactive) | –
37 | COc1cccc(-c2nc(SCC(=O)NCC3CCCO3)c(-c3ccc(F)cc3)[nH]2)c1 (stereo not given) | 12.2% (inactive) | –
38 | Cc1nn(CCCC(=O)NCc2cccc(Cl)c2)c(=O)c2c1sc1ccccc12 | 8.4% (inactive) | –
39 | O=C(NCc1ccccc1Cl)C(=O)NCC(c1cccs1)S(=O)(=O)c1cccs1 (stereo not given) | -22.4% (inactive) | –
40 | Cc1cc(OCC(=O)Nc2cc(-c3nc4ccccc4[nH]3)ccc2C)ccc1Cl | 70% (inactive) | –
